Screening results from PubChem BioAssay.
GLA spleen mod – inhibits or activates alpha-galactosidase in human spleen homogenate; P06280; human spleen homogenate, 4MU-alpha-Gal fluorescence, 40 min; Potency, µM (highest dose often 80 µM), inactives show at the highest dose activity change, negative = inhibition, usual class: inhibitors; 0.008% of 240,000 active;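 also: potency is read from the fitted curve at half-maximal effect; 0% = enzyme with vehicle and -100% = no enzyme basal signal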
Target sequence (P06280 32-429 limits assumed): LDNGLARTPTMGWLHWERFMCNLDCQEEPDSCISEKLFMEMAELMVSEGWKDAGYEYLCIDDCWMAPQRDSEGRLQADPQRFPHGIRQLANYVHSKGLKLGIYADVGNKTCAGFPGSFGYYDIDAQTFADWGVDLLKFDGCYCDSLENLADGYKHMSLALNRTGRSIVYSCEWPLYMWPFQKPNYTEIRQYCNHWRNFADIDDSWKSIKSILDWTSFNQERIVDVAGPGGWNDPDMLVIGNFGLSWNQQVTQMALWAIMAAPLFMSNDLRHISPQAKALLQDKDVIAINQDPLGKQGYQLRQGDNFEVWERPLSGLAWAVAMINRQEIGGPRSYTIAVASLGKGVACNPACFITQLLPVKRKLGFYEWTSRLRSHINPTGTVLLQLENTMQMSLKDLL
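Human spleen homogenate (1 ug) as enzyme source, 4-methylumbelliferyl-alpha-D-galactopyranoside 1 mM final, citrate/phosphate pH 5.0 with 0.01% Tween-20. Compounds 40 min at 37C, NaOH/glycine stop; fluorescence Ex 365/Em 440, Hill-fit AC50.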
HTT cytoprotect – Huntington cell model cytoprotection by ATP luminescence. PC12 HTT-Q103 induced, cytoprotection, ATP luminescence, 40 h. Potency, µM (top dose mostly 56.4 µM), for inactives: cytoprotection (ATP increase), actives largely listed as activators. 0.14% of 230,000 active. AID 1471; also: potency is read from the fitted curve at half-maximal effect; % of control where 0% means no effect; nearly all actives have a fitted effect of over 45% in size
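PC12 cells stably carrying ecdysone-inducible Htt exon 1 (Q103)–GFP were induced with 100 nM tebufenozide (final) alongside library compounds in a dose series. Cytoprotection was scored as retained ATP by ATPlite luminescence.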
ERK EGF inh – blocks ERK signaling stimulated by EGF. HEK293-V1b, EGF-stimulated phospho-ERK AlphaScreen. Potency, µM (highest dose often 11.5 µM), without a hit: at the top dose activity change, negative = inhibition, hits mostly inhibitors. 0.41% of 130,000 active. AID 1454;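 also: potency is read from the fitted curve at half-maximal effect; plate controls were stimulated vehicle wells for no effect and unstimulated vehicle basal for full effect; nearly all actives have a fitted effect of over 55% in size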
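Homogeneous cell-based phospho-ERK assay: HEK293/V1b cells in 1% FBS, compound 30 min then EGF 5 min, AlphaScreen luminescence. Activity normalized between DMSO and 25 nM EGF controls; AC50 from Hill modelling.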
HTT aggregate – inhibitors of mutant huntingtin aggregate formation in PC12 cells | PC12 HttQ103-GFP aggregates, Acumen cytometry, 40 h | Potency, µM (highest dose often 46.1 µM), for the others: top-dose activity change, negative = inhibition, most hits filed as inhibitors | 1.1% of 220,000 active | AID 1688; also: potency is read from the fitted curve at half-maximal effect; % is scaled to controls: 0 for no effect and ±100 for the full control effect; nearly all actives have a fitted effect of over 60% in size
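Aggregates are detected as GFP objects 1–25 µm with signal 6 STDEV over background in lysates of induced PC12 cells. These carry Huntingtin exon 1 with 103 glutamines fused to GFP under an ecdysone promoter; compounds titrated.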
GLA inh pH 4.5 – alpha-galactosidase A (human) inhibition, pH 4.5; purified enzyme, 4-MU-alpha-Gal fluorescence, pH 4.5; 230,000 tested, under 10 active; P06280; AID 1467; activity change, negative = inhibition, % at 105 µM;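 also: 0% = full activity with enzyme and -100% = basal without enzyme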
Numbers without * were called inactive; u = inconclusive; x = no result given; [ ] = remark or other dose. Most compounds without a hit are left out; they make up all but 1.2% or so of the library. Calls follow the shape of the dose curve; as a rule, active = well fitted curve in the direction sought with a large enough effect; inconclusive = small, poorly fitted or top-dose-only effect, or another doubt; inactive = no such curve, though single readings can be large; an effect the other way counts as inactive or inconclusive.

SMILES	GLA spleen mod	HTT cytoprotect	ERK EGF inh	HTT aggregate	GLA inh pH 4.5
Fc1ccc(N2CCN(c3nc(CN4CCOCC4)nc4scc(-c5ccccc5)c34)CC2)cc1	6%	-50%	-9%	18µM*	u
O=C(CCc1ccccc1)n1nc(-c2ccccc2)nc1NCc1ccco1	-19%	6%[10 µM]	3%	25µM*	-6
CCOC(=O)Cc1nnc2c(Nc3ccccc3F)nc3nonc3n12	1%	-1%[10 µM]	x	16µM*	8
CCOc1ccc(-c2csc(/C(C#N)=C\c3ccc(O)c([N+](=O)[O-])c3)n2)cc1	-1%	18%[10 µM]	13µM*	7.9µM*	-16
COCc1ccc(O)c2ncccc12	-18%	-73%[10 µM]	x	11µM*	2
O=C(c1ccco1)N1CCC[C@@]2(CCN(C(c3ccccc3)c3ccccc3)C2)C1	0%	5%	-6%	x	x
C=CCSCC=C	5%	6%	6%	x	-3
CC1(C)CCC(C)(C)c2cc(NC(=O)c3ccc(C(=O)O)cc3)ccc21	x	-6%	x	2%	x
Cc1ccc(OCc2nnc(SCC(=O)N3CCOCC3)n2C)cc1	-6%	13µM*	x	4%	-10
Cc1nn(-c2ccccc2)c2c1C(c1ccc([N+](=O)[O-])cc1)N1C(=N2)C(=O)Nc2ccccc21 (centres undefined)	-20%	-19%[10 µM]	-1%	13µM*	-29
C(#Cc1ccccc1)C[N+]1(CC#Cc2ccccc2)CCCCC1	6%	-44%[10 µM]	-12%	-31%[9.22 µM]	4
COc1ccccc1-n1c(-c2ccccc2)c[n+]2c1CCc1ccccc1-2	-2%	-87%	-9%	2.2µM*	0
O=c1c(-c2cccc(Cl)c2)nc2cncnc2n1C1CC1	2%	-61%	x	x	x
Cc1cccc(NC(=O)COC(=O)c2cc(C)oc2C)c1	15%	15%	-1%	13µM*	-12
O=c1c2ccccc2nc2n1C(CSCc1ccc(Cl)cc1Cl)CS2 (centres undefined)	1%	-41%	x	8.9µM*	1
COC(=O)C#CC(=O)OC	-17%	x	x	x	x
C/C=C(\C)C(=O)O[C@H]1C[C@@]2(C)CCC(C(C)C)C2(O)CC[C@@]1(C)O (some centres undefined)	-1%	-12%	5%	x	4
N#Cc1cc2c(OCC(O)CN3CCN(C(c4ccccc4)c4ccccc4)CC3)cccc2[nH]1 (centres undefined)	12%	-138%	x	x	x
CCCCCCCCCCCCCCCCOCC(CO)OC (centres undefined)	2%	-5%	-7%	x	3
Cc1ccc(C)c(NC(=O)CN(C)C(=O)CCN2C(=O)c3ccccc3C2=O)c1	7%	-80%	x	14µM*	-15
CC(=O)[C@]1(O)CC[C@@H]2[C@H]3C[C@@H](C)C4=CC(=O)CC[C@@]4(C)[C@H]3[C@@H](O)C[C@]21C	x	1%[10 µM]	x	x	x
CCN(CC)c1ccc2cc(-c3nnc(-c4ccncc4)o3)c(=O)oc2c1	4%	-2%[10 µM]	x	2.5µM*	-2
CCCCCCCCCCCCCCCC(=O)C1=C(O)C(CO)OC1=O (centres undefined)	-6%	-9%	x	x	x
CC(=O)O[C@]1(C(C)=O)CC[C@H]2C3C=C(Cl)C4=CC(=O)[C@@H]5C[C@H]5[C@]4(C)C3CC[C@@]21C (some centres undefined)	3%	x	-1%	x	-1
CCCCCC(CC)COC(=O)CC(C(=O)OCC(CC)CCCC)S(=O)(=O)O (centres undefined)	x	-2%	x	-12%	x
SMILES	GLA spleen mod	HTT cytoprotect	ERK EGF inh	HTT aggregate	GLA inh pH 4.5
CS(=O)(=O)c1nc(-c2cccs2)cc(C(F)(F)F)n1	10%	-99%	x	7.1µM*	-4
CCN(CC)c1ccc(/C=C2/SC(=O)N(C(C)C)C2=O)o1	-4%	x	28µM*	u	-2
CCN(CC)C1=CC2=CC(=C(C#N)C#N)CCC2CC1 (centres undefined)	-2%	-23%[10 µM]	2%	0.1µM*	7
COC(=O)c1ccc2c(c1)C(C)(C)C(/C=C/c1ccc(OC)c(OC)c1OC)=[N+]2C	9%	-90%	x	11µM*	-7
Cc1noc(C)c1-c1cc(NC2CC2)ncn1	-2%	4%	28%	x	-4
CCc1nnc(NC(=O)c2cccc(C(=O)Nc3nnc(CC)s3)n2)s1	8%	-79%[0.074 µM]	-11%	0.89µM*	6
O=[N+]([O-])c1ccc(CSc2ncnc3c2ncn3[C@@H]2O[C@@H](CO)[C@@H](O)[C@H]2O)cc1	x	-12%[1.9 µM]	x	x	x
Cc1cc2c(cc1C)C(=O)NC(C)(C)C2	6%	-3%	x	10µM*	3
CC1=CC2C(CC1=O)C(C)=CCC2C(C)C (centres undefined)	6%	x	4%	x	-8
Cc1ccc(C)c(NC(=O)c2cnn3ccccc23)c1	5%	-103%	x	13µM*	-7
Oc1c(N=NC(=S)Nc2ccccc2F)c2ccccc2n1Cc1ccccc1Cl	-3%	-6%	14µM*	-29%	-5[21.1 µM]
O=C(Oc1ccccc1)C1O[C@@H]1c1ccccc1 (some centres undefined)	-1%	x	-5%	x	3
Cc1nc2ccccc2n1-c1nc(-c2ccco2)cc(C(F)(F)F)n1	5%	-87%	x	3.2µM*	3
CCCC(Oc1ccc(Br)cc1)c1nc2c3cc(OC)c(OC)cc3nc(=S)n2[nH]1 (centres undefined)	3%	u	u	u	-7
Cc1ccc(-c2nnc(N3CCN(C(=O)COc4cccc(C)c4)CC3)c3ccccc23)cc1	1%	-10%[10 µM]	40µM*	9%[9.22 µM]	-6
COc1ccc(-c2csc3ncnc(Nc4ccc(O)cc4)c23)cc1	3%	4%[10 µM]	28µM*	-21%[9.22 µM]	4
Cc1ccc(C(=O)NNC(=O)Cn2nnc3ccccc32)cc1	-3%	10%[10 µM]	5%[57.5 µM]	11%[9.22 µM]	2
C#C[C@]1(O)CC[C@H]2[C@H]3CCC4=Cc5oncc5C[C@]4(C)[C@@H]3CC[C@]21C	-4%	9%	-5%	x	5
COc1cc(C(=O)O[C@@H]2CC3CC[C@]2(C)C3(C)C)ccc1O	0%	x	x	x	x
CCCC1/C(=N/O)CC(c2ccccc2)NC1c1ccccc1 (centres undefined)	-1%	-143%	35µM*	u	-10[21.1 µM]
N#C/C(=C/Nc1ccccc1)c1ccsc1	2%	-8%	x	13µM*	4
CCN1C(=O)CS/C1=N\S(=O)(=O)c1ccc(Cl)cc1	2%	-15%[10 µM]	13%	15%	-4
CC(=O)Nc1nonc1-c1nc2ccccc2n1CC1CC1	1%	30%	x	7.1µM*	-3
COc1ccc(OC)c(C2=Nn3c(nnc3-c3ccc(OC)c(OC)c3)SC2)c1	-4%	x	x	x	x
COC(=O)c1ccc2c(c1)C(C)(C)C(/C=C/c1ccc(O)cc1)=[N+]2C	9%	-62%[10 µM]	x	-24%[9.22 µM]	-13
